# Measured values reported in publication PMC5540273 (PLoS ONE, 2017).
# Columns and labels:
# LZK = system: T1, LZK
# T1 construct: gene MAP3K13
# MEK1 = system: T2, MEK1
# T2 construct: gene MAP2K1
# MLCK = system: T3, MLCK
# T3 construct: gene MYLK3
# 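Also: kd values determined as follow-up on hits from a single-replicate KINOMEscan panel screen.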
smiles,measurement,setting,value
Fc1cccc(COc2ccc(Nc3ncnc4sc(-c5ccc[nH]5)cc34)cc2Cl)c1 [GW707818],Kd,LZK,> 10 µM
O=C(NCCCN1CCCC1=O)c1cnc(NCc2cc(Cl)ccc2Cl)nc1NC1CCNCC1,Kd,MAK,> 10 µM
c1ccc(-c2ccc3c(-c4ccnc(Nc5ccc6c(c5)OCCO6)n4)cnn3n2)cc1 [GW818941],Kd,MAK,> 10 µM
same,Kd,MET,> 10 µM
Cn1cc(-c2ccc3c(c2)CCN3C(=O)Cc2cccc(C(F)(F)F)c2)c2c(N)ncnc21 [GSK2606414],Kd,MAPKAPK2,> 10 µM
CCn1c(-c2ccncc2)nc2cnccc21 [SB-735216],Kd,MARK3,> 10 µM
CC(C)(C)OC(=O)NC1CCCN(c2cc(-c3ccc4c(N)n[nH]c4c3)nc(N)n2)C1 (stereo not shown) [GSK2286096],Kd,MEK1,> 10 µM
C[C@H]1CC[C@@H](C(=O)Nc2ccccc2)CN1c1cc(-c2ccc3c(N)n[nH]c3c2)nc(N)n1 [GSK2283293],Kd,MET,> 10 µM
CSc1ccc(NC2=C(c3ccccc3Cl)C(=O)NC2=O)cc1 [SB-342411],Kd,MKNK1,> 10 µM
Nc1n[nH]c2nnc(-c3ccccc3)cc12 [SB-517389],Kd,MLCK,> 10 µM
